Data taken from PubChem BioAssay AID1117319 (Southern Research Institute, 2015).
Several values for one entry are separate records, joined by “and”; a condition that tells them apart may be missing. Equal values may be shown once. In all, about 260,000 compounds went through this assay and about 1,500 (0.58%) were called active. Another 5% or so got no clear call; they are omitted. The list is a sample of the results. Results with a measured potency or affinity are listed apart. Unmarked numbers belong to inactive results.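 The calls were made as follows: active = inhibition above a set limit at one or more doses, reproduced on every date tested; inconclusive = results disagree between test dates, or hit never tested in dose response; inactive = the rest.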

These compounds were tested against Virion infectivity factor (Human immunodeficiency virus type 1 group M subtype B (isolate BH10)) + Virion infectivity factor (Human immunodeficiency virus type 1 group M subtype B (isolate BRU/LAI)) + Virion infectivity factor (Human immunodeficiency virus type 1 group M subtype B (isolate PCV12)) + Virion infectivity factor (Human immunodeficiency virus type 1 group M subtype B (isolate HXB2)) + DNA dC->dU-editing enzyme APOBEC-3G (Homo sapiens) (UniProt P69720+P69721+P69722+P69723+Q9HC16) (assay: inhibitors of Vif binding to APOBEC3G peptide, primary screen, biochemical, TR-FRET, GST-Vif 1-94, biotin-A3G peptide, dose response retest (AID 1117319;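 also: Vif residues 1-94 fused to GST binding biotinylated APOBEC3G peptide 110-148; 0% = full assay without inhibitor and 100% = GST in place of GST-Vif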)). Conditions: hits give high values.
In the case of `Cc1ccccc1C(=O)O/N=C1\CCS(=O)(=O)c2sccc21`, the inhibition is reported as 1.21%.
Work on `CCOc1ccc(S(=O)(=O)Nc2cc(OC)ccc2OC)cc1` yielded an inhibition of 6.81%.
With `CCCCOc1ccc(S(=O)(=O)Nc2cc(OC)ccc2OC)cc1` the inhibition was 1.88%.
`CCOc1ccc(/C=N/NC(=O)CN2CCCCCCC2)cc1` was tested, and the inhibition was 7.01%.
For `COc1ccc(NC(=O)NNC(=O)c2ccc(Cl)cc2Cl)cc1OC`, the inhibition was 0.67%.
`Cc1c(Cl)cccc1NS(=O)(=O)c1ccccc1` showed an inhibition of -1.9%.
`COc1cccc(NS(=O)(=O)c2ccc3c(c2)NC(=O)CC(=O)N3)c1` showed an inhibition of -6.3%.
With `O=C(O)c1cccc(S(=O)(=O)Nc2ccccc2Cl)c1` the inhibition was 65.8%.
Work on `O=C(O)c1ccc(NS(=O)(=O)c2ccc3c(c2)C2C=CCC2C(c2ccccc2F)N3)cc1` (centres undefined) yielded an inhibition of -10%.
Compound `CN(C)CCNC(=O)Cn1nc(C(F)F)cc1C1CC1` has an inhibition of 12.5%.
In the case of `O=C(Nc1nc2c(ccc3ccccc32)s1)c1cc([N+](=O)[O-])ccc1N1CCOCC1`, the inhibition is reported as -2.48%.
`CC(=O)Oc1ccccc1C(=O)N1CCN(S(=O)(=O)c2ccc3ccccc3c2)CC1` gave an inhibition of -7.33%.
In the case of `CC(=O)c1ccc(NC(=O)Cn2nc(C)cc2C)cc1`, the inhibition is reported as 1.14%.
`Cc1cc(C)n(CC(=O)NNC(=O)c2ccc(S(C)(=O)=O)cc2)n1` gave an inhibition of -6.9%.
`Cc1nc(C)n(CC(O)COc2ccc(C(=O)c3ccccc3)cc2)n1` (centres undefined) gave an inhibition of 11.5%.
`CCCc1cc(=O)oc2c(CN3CCCC3)c(O)c(Cl)cc12` showed an inhibition of 8.61%.
With `CCc1cc(=O)oc2cc(C)c(CN3CCCC(C)C3)c(O)c12` (centres undefined) the inhibition was 11.2% and 11.8%.
Work on `Cc1cc2oc(=O)cc(CN3CCCCC3)c2cc1O` yielded an inhibition of -5.08%.
Work on `CCCc1cc(=O)oc2c(CN3CCCC3)c(O)ccc12` yielded an inhibition of -2.7%.
With `Fc1ccc2nc(Nc3ccccc3)sc2c1` the inhibition was -8.41%.
With `CCCCNC(=O)CN1CCN(Cc2ccc3cc(OC)ccc3c2)CC1` the inhibition was -10.8%.
`CCN1CCc2c(sc3c2c(NCc2ccco2)nc2nnnn23)C1` was tested, and the inhibition was 11.3%.
With `CSc1nc(NCc2ccco2)c2c3c(sc2n1)CN(C)CC3` the inhibition was 21.2%.
With `Cc1ccc(OCC(=O)N/N=C2/SCC(=O)N2Cc2ccco2)cc1` the inhibition was 11.4%.
`Cc1ccc(-c2nnc(SCC(=O)NNC(=O)COc3cccc(C)c3)n2C)cc1` showed an inhibition of -3.33%.
`C=CCn1c(C)cc(C(=O)CSc2nc3ccccc3c(=O)[nH]2)c1C` showed an inhibition of 11.7%.
`COCCn1c(C)cc(C(=O)CSc2nc3ccccc3c(=O)[nH]2)c1C` was tested, and the inhibition was 25.5%.
With `COc1ccccc1C1CCN(Cc2ccc(Cl)c(Cl)c2)CC1` the inhibition was -7.3%.
`CC(C)(C)C(=O)Cn1c[n+](N)cn1` was tested, and the inhibition was 2.71%.
Compound `Cc1c(Br)c(=O)oc2c(Br)c(O)ccc12` has an inhibition of -6.73%.
`Cc1c(Br)c(=O)oc2c(C)c(O)ccc12` gave an inhibition of -26.6%.
In the case of `Cc1cc(SCC(=O)N/N=C/c2ccc(O)cc2O)c(C)cc1Br`, the inhibition is reported as 31.7%.
`Cc1cc(SCC(=O)N/N=C/c2ccc(O)c(O)c2)c(C)cc1Br` showed an inhibition of 7.89%.
`COc1ccc(CN2C(=O)c3cccnc3C2=O)cc1S(=O)(=O)N1CCCCC1C` (centres undefined) was tested, and the inhibition was 1.43%.
Compound `CCOC(=O)C1=C(C)C(c2ccccc2OC)NC(=O)N1` (centres undefined) has an inhibition of 25.5%.
`O=C(c1ccccc1)c1ccc(Oc2ncccn2)cc1` was tested, and the inhibition was -0.66%.
`N#CCc1ccc(Oc2ncccn2)cc1` showed an inhibition of 2.04%.
For `O=C(COC(=O)c1ccccc1Nc1ccc(SC(F)F)cc1)NC1CC1`, the inhibition was -3.33%.
With `CCCCCOc1ccc(C(=O)NCC(=O)NCC(=O)OCC)cc1` the inhibition was 21.7%.
`CCCCOc1ccc(C(=O)NCC(=O)OCCCOC(=O)CNC(=O)c2ccc(OCCCC)cc2)cc1` gave an inhibition of -9.89%.
`NC(=O)C1CCN(C(=O)c2cc3n(n2)C(C(F)(F)F)CC(c2ccco2)N3)CC1` (centres undefined) showed an inhibition of 21.3%.
Compound `COc1ccccc1N1CCN(C(=O)c2cc3n(n2)C(C(F)(F)F)CC(c2ccco2)N3)CC1` (centres undefined) has an inhibition of 3.76%.
Work on `O=C(O)c1cc2n(n1)C(C(F)(F)F)CC(c1ccco1)N2` (centres undefined) yielded an inhibition of 23.7%.
For `NC(=O)c1cc2n(n1)C(C(F)(F)F)CC(c1ccco1)N2` (centres undefined), the inhibition was 28%.
For `O=C(c1cc(-n2cnnc2)ccc1Cl)N1CCN(c2nc(-c3ccccc3)cs2)CC1`, the inhibition was -0.17%.
In the case of `O=C(NC12CC3CC(CC(C3)C1)C2)N(Cc1ccccc1)Cc1ccncc1`, the inhibition is reported as -2.12%.
Compound `Cc1cc(C)n2nc(SCCCC(=O)c3ccccc3)nc2n1` has an inhibition of -0.54%.
For `COc1ccccc1NC(=S)NNC(=O)c1cc(C)n(C)n1`, the inhibition was 5.87%.
Compound `COc1ccc2[nH]c(C)c(CCNC(=S)Nc3ccccc3C)c2c1` has an inhibition of -0.27%.
Work on `O=c1oc2ccccc2c2oc3cc(O)c(O)cc3c12` yielded an inhibition of 24.2%.
With `O=c1oc2cc(O)ccc2c2ccccc12` the inhibition was -45.8%.
`O=c1oc2cc(O)ccc2c2oc3cc(O)ccc3c12` was tested, and the inhibition was 21.4%.
Work on `O=c1oc2cc(O)c(Cl)cc2c2ccccc12` yielded an inhibition of -238%.
Compound `COc1cccc(NC(=O)CN(C)C(=O)c2cc(-c3cccc(Br)c3)nc3ccccc23)c1` has an inhibition of 4.76%.
Work on `CCOC(=O)c1nc(NCc2cccc(OC)c2)c2ccccc2n1` yielded an inhibition of -2.69%.
`O=C(COC(=O)c1cc(=O)[nH]c2ccccc12)NC1CCCC1` showed an inhibition of 8.34%.
`CCOC(=O)c1cnc2c(C#N)cnn2c1N` showed an inhibition of -5.32%.
`CCOC(=O)c1cnc2c(C(=O)OCC)cnn2c1N` showed an inhibition of 4.51%.
`CCSc1nc(-c2ccccc2)c(-c2ccccc2)n1CC(O)CO` (centres undefined) showed an inhibition of -5.14%.
With `CCc1ccc[n+](-c2[nH]c(=O)sc2/C=N/NC([S-])=Nc2ccccc2)c1` the inhibition was 30%.
Work on `Cc1ccc[n+](-c2[nH]c(=O)sc2/C=N/N=C(\[O-])CCn2c3ccccc3c3ccccc32)c1` yielded an inhibition of -0.87%.
Work on `O=C(Nc1ccc(F)cc1Cl)c1ccc2c(=O)n3c(nc2c1)CCC3` yielded an inhibition of 2.76%.
With `O=C(CSc1ccc2c(c1)OCCO2)N1CCN(c2ccccc2O)CC1` the inhibition was 14.3%.
`Nc1cc(Cl)ccc1Oc1ccc(Cl)cc1` gave an inhibition of 14.4%.
Work on `Nc1cc(Cl)ccc1Oc1ccccc1` yielded an inhibition of -0.78%.
`CC(=O)Nc1ccc(S(=O)(=O)NCCC(=O)N2CCC(Cc3ccccc3)CC2)cc1` showed an inhibition of -8.11%.
Work on `CCC(=O)N(CCC1(C(C)C)CCOC(C)(C)C1)Cc1ccco1` (centres undefined) yielded an inhibition of 1.68%.
Work on `O=C(CC1C(=O)NCCN1Cc1ccccc1)NCCN1CCCCC1=O` (centres undefined) yielded an inhibition of 4.62%.
`CC(C)(C)CN1CCNC(=O)C1CC(=O)NCCN1CCCc2ccccc21` (centres undefined) was tested, and the inhibition was 20.1%.
With `Cc1ccccc1NC(=O)c1cnn(-c2ccccc2)c1C` the inhibition was -7.17%.
Compound `NC(=S)NCc1cccnc1` has an inhibition of -0.39%.
`CCn1cc(S(=O)(=O)CC(=O)NC2CCCCC2)c2ccccc21` gave an inhibition of -2.6%.
For `CCOC(=O)N1CCN(S(=O)(=O)c2ccc(C)c(C(=O)NC3CCCCC3)c2)CC1`, the inhibition was 5.81%.
`c1ccc2nc(-c3ccc4c(c3)OCO4)ccc2c1` showed an inhibition of 5.74%.
`CCNc1ccccc(-c2ccc3ccccc3n2)c1=O` was tested, and the inhibition was 14.5%.
In the case of `COc1ccc(NC(=O)c2cc(S(=O)(=O)N3CCCCC3)ccc2N2CCCCC2)cn1`, the inhibition is reported as 5.2% and 0.78%.
`Cn1c(=O)c2c(ncn2CC(=O)N/N=C/C=C/c2ccccc2)n(C)c1=O` was tested, and the inhibition was 7.57%.
`O=C(C=Cc1ccco1)c1ccco1` gave an inhibition of 3.42%.
`O=C(/C=C/c1ccco1)Nc1cccnc1` showed an inhibition of 1%.
In the case of `Cn1c(=O)c2c(ncn2CC(=O)N/N=C/C=C/c2ccccc2[N+](=O)[O-])n(C)c1=O`, the inhibition is reported as 10.3%.
`O=C(N/N=C/C=C/c1ccccc1)c1ccncc1` was tested, and the inhibition was -6.12%.
In the case of `O=C(/C=C/c1ccco1)Nc1ccccn1`, the inhibition is reported as 1.75%.
With `O=C(c1ccco1)N(c1ccccn1)c1ccccn1` the inhibition was 3.18%.
For `COc1ccccc1/C=C/C=N/NC(=O)c1ccncc1`, the inhibition was -1.29%.
`OC(CNCCNc1ncccc1C(F)(F)F)Cn1ccc2ccccc21` (centres undefined) showed an inhibition of 4.3%.
With `O=C(CNS(=O)(=O)c1ccc(Br)cc1)N1CCN(c2ccc(F)cc2)CC1` the inhibition was -8.26%.
`O=C(O)CNC(=O)CCn1nnc2ccccc2c1=O` gave an inhibition of -2.36%.
Compound `CCOc1cccc2sc(NC(=O)c3ccc(Br)s3)nc12` has an inhibition of -37.3%.
`Cc1ccc(NC(=O)CCC(=O)N/N=C/c2cccs2)cc1C` was tested, and the inhibition was -6.77%.
Work on `Cc1cc(C)n2c(SCCC(C)C)nnc2n1` yielded an inhibition of 10.9%.
In the case of `CCOC(=O)Oc1ccc2c(=O)c(Oc3cccc(C)c3)coc2c1`, the inhibition is reported as 0.27%.
In the case of `CC(=O)N1CCSc2ccc(S(=O)(=O)NCCc3ccc(C)cc3)cc21`, the inhibition is reported as 2.49%.
`Cc1ccc(SCc2c(C(=O)N/N=C/c3ccc(C)o3)nnn2-c2nonc2N)cc1` gave an inhibition of -4.93%.
In the case of `N#Cc1ccc(OCc2cccc(S(=O)(=O)N3CCOCC3)c2)cc1`, the inhibition is reported as 0.78%.
`c1ccc(-c2nnc(-c3ccco3)o2)cc1` was tested, and the inhibition was -6.32%.
For `O=C(N/N=C/C=C/c1ccccc1)c1cccnc1`, the inhibition was -6.59%.
Work on `CC(/C=C/c1ccco1)=N/NC(=O)c1ccc(C)nc1` yielded an inhibition of 1.76%.
For `CC(/C=C/c1ccco1)=N\NC(=O)c1cccc(Cl)c1`, the inhibition was -1.59%.
`CC(/C=N/NC(=O)c1cccnc1)=C\c1ccco1` was tested, and the inhibition was 28.6%.
